In all, about 5,500 compounds went through this assay and about 2,000 (36%) were called active. Roughly 18% stayed inconclusive and do not appear here. Rule as the data show it: active = normalized growth mostly below about 0.91 (no sharp cut-off); inconclusive = no clear call, values can overlap the other calls; inactive = mostly above about 0.92. The list shows a part of the results.
Assay: chemical genetic growth profiling, strain panel (AID 1159580);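 also: tested at 20 µM; growth read once vehicle control cultures reached saturation at 30 °C; 1 = growth at the plate median or of vehicle wells; lower values mean less growth of the strain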
Conditions: growth OD
[1] = S. cerevisiae deletion strains, locus YAL013W, strain DEP1, stronger effect = lower value
[2] = S. cerevisiae deletion strains, locus YBR229C, strain ROT2, stronger effect = lower value
[3] = S. cerevisiae deletion strains, locus YDL101C, strain DUN1, stronger effect = lower value
[4] = S. cerevisiae deletion strains, locus YDR150W, strain NUM1, stronger effect = lower value
[5] = S. cerevisiae deletion strains, locus YEL061C, strain CIN8, stronger effect = lower value
[6] = S. cerevisiae deletion strains, locus YGR078C, strain PAC10, stronger effect = lower value
[7] = S. cerevisiae deletion strains, locus YHR030C, strain SLT2, stronger effect = lower value
[8] = S. cerevisiae deletion strains, locus YHR087W, strain rtc3, stronger effect = lower value
[9] = S. cerevisiae deletion strains, locus YJR043C, strain POL32, stronger effect = lower value
[10] = S. cerevisiae deletion strains, locus YJR075W, strain HOC1, stronger effect = lower value
[11] = S. cerevisiae deletion strains, locus YKL190W, strain CNB1, stronger effect = lower value
[12] = S. cerevisiae deletion strains, locus YLR039C, strain RIC1, stronger effect = lower value
[13] = S. cerevisiae deletion strains, locus YLR058C, strain SHM2 (second series), stronger effect = lower value
[14] = S. cerevisiae deletion strains, locus YLR085C, strain ARP6, stronger effect = lower value
[15] = S. cerevisiae deletion strains, locus YLR262C, strain YPT6, stronger effect = lower value
[16] = S. cerevisiae deletion strains, locus YML094W, strain GIM5, stronger effect = lower value
[17] = S. cerevisiae deletion strains, locus YMR219W, strain ESC1, stronger effect = lower value
[18] = S. cerevisiae deletion strains, locus YMR263W, strain SAP30, stronger effect = lower value
[19] = S. cerevisiae deletion strains, locus YNL153C, strain GIM3, stronger effect = lower value
[20] = S. cerevisiae deletion strains, locus YNL298W, strain CLA4 (second series), stronger effect = lower value
[21] = S. cerevisiae deletion strains, locus YNL322C, strain KRE1, stronger effect = lower value
[22] = S. cerevisiae deletion strains, locus YNR030W, strain Alg12, stronger effect = lower value
[23] = S. cerevisiae deletion strains, locus YPL055C, strain LGE1, stronger effect = lower value
[24] = S. cerevisiae deletion strains, locus YPL241C, strain CIN2, stronger effect = lower value
[25] = S. cerevisiae deletion strains, locus YPR135W, strain CTF4, stronger effect = lower value
[26] = S. cerevisiae deletion strains, locus YAL040C, strain CLN3, stronger effect = lower value
[27] = S. cerevisiae deletion strains, locus YER002W, strain NOP16, stronger effect = lower value
[28] = S. cerevisiae deletion strains, locus YNL175C, strain NOP13, stronger effect = lower value
[29] = S. cerevisiae deletion strains, locus YNL197C, strain WHI3, stronger effect = lower value
[30] = S. cerevisiae deletion strains, locus YNL224C, strain SQS1, stronger effect = lower value
[31] = S. cerevisiae deletion strains, locus YOR083W, strain WHI5 (second series), stronger effect = lower value

Measured: normalized growth

NNC(=S)Nc1ccc(C(F)(F)F)cc1
active: [1] 0.918 | [2] 0.895 | S. cerevisiae deletion strains, locus YCL061C, strain MRC1, stronger effect = lower value 0.872 | [5] 0.796 | [6] 0.867 | [7] 0.331 | [8] 0.899 | [11] 0.715 | [14] 0.254 | [16] 0.703 | [19] 0.912 | [20] 0.378 | [22] 0.522 | [23] 0.735 | [24] 0.661 | [25] 0.513 | S. cerevisiae strains, strain wild type, stronger effect = lower value 0.756
inactive: [3] 0.982 | [4] 0.899 | [9] 0.972 | [10] 0.961 | [12] 0.847 | [13] 0.968 | [15] 0.962 | [17] 0.985 | [18] 0.937 | [21] 0.999

CC(=O)NN(C)c1ccc(C(F)(F)F)cc1[N+](=O)[O-]
inactive: [1] 1.01 | [2] 1.01 | [3] 1 | [4] 0.991 | [5] 1.02 | [6] 1 | [7] 1.11 | [8] 1.01 | S. cerevisiae deletion strains, locus YJL187C, strain SWE1, stronger effect = lower value 1.02 | [9] 1.01 | [10] 1 | [11] 1.01 | [12] 1 | [13] 1.01 | [14] 1.04 | [15] 0.986 | [16] 1.02 | [17] 1.01 | [18] 1.01 | [19] 1.01 | [20] 1.01 | [21] 1.01 | [22] 1.02 | [23] 0.989 | [24] 1.02 | [25] 1.07

CN(NC(=S)Nc1cc(Cl)ccc1Cl)c1ccc(C(F)(F)F)cc1[N+](=O)[O-]
inactive: S. cerevisiae deletion strains, locus YAR019C, strain CDC15, stronger effect = lower value 0.972 | S. cerevisiae deletion strains, locus YBL105C, strain PKC1, stronger effect = lower value 0.972 | S. cerevisiae deletion strains, locus YBR135W, strain CKS1, stronger effect = lower value 0.982 | S. cerevisiae deletion strains, locus YBR136W, strain MEC1, stronger effect = lower value 0.97 | S. cerevisiae deletion strains, locus YBR160W, strain CDC28, stronger effect = lower value 0.979 | S. cerevisiae deletion strains, locus YDL017W, strain CDC7, stronger effect = lower value 0.972 | S. cerevisiae deletion strains, locus YDL028C, strain MPS1, stronger effect = lower value 0.985 | [3] 0.969 | S. cerevisiae deletion strains, locus YDL108W, strain KIN28, stronger effect = lower value 0.969 | S. cerevisiae deletion strains, locus YDL132W, strain cdc53, stronger effect = lower value 0.97 | S. cerevisiae deletion strains, locus YDL214C, strain PRR2, stronger effect = lower value 0.946 | S. cerevisiae deletion strains, locus YDR052C, strain DBF4, stronger effect = lower value 0.965 | S. cerevisiae deletion strains, locus YDR054C, strain cdc34, stronger effect = lower value 0.97 | S. cerevisiae deletion strains, locus YDR226W, strain ADK1, stronger effect = lower value 0.984 | S. cerevisiae deletion strains, locus YDR477W, strain SNF1, stronger effect = lower value 0.964 | S. cerevisiae deletion strains, locus YER123W, strain YCK3, stronger effect = lower value 0.893 | S. cerevisiae deletion strains, locus YER133W, strain GLC7, stronger effect = lower value 0.949 | S. cerevisiae deletion strains, locus YFL009W, strain cdc4, stronger effect = lower value 0.977 | S. cerevisiae deletion strains, locus YFL029C, strain CAK1, stronger effect = lower value 0.979 | S. cerevisiae deletion strains, locus YFR003C, strain YPI1, stronger effect = lower value 0.973 | S. cerevisiae deletion strains, locus YFR019W, strain FAB1, stronger effect = lower value 0.977 | S. cerevisiae deletion strains, locus YFR028C, strain CDC14, stronger effect = lower value 0.978 | S. cerevisiae deletion strains, locus YGR040W, strain KSS1, stronger effect = lower value 0.96 | S. cerevisiae deletion strains, locus YGR052W, strain FMP48, stronger effect = lower value 0.96 | S. cerevisiae deletion strains, locus YGR092W, strain DBF2, stronger effect = lower value 0.825 | S. cerevisiae deletion strains, locus YHR079C, strain IRE1, stronger effect = lower value 0.785 | S. cerevisiae deletion strains, locus YHR082C, strain KSP1, stronger effect = lower value 1.03 | S. cerevisiae deletion strains, locus YHR205W, strain SCH9, stronger effect = lower value 0.886 | S. cerevisiae deletion strains, locus YIL147C, strain SLN1, stronger effect = lower value 0.971 | S. cerevisiae deletion strains, locus YJL095W, strain BCK1, stronger effect = lower value 0.885 | S. cerevisiae deletion strains, locus YJL128C, strain PBS2, stronger effect = lower value 0.929 | S. cerevisiae deletion strains, locus YJL157C, strain FAR1, stronger effect = lower value 0.915 | S. cerevisiae deletion strains, locus YJR016C, strain ILV3, stronger effect = lower value 0.971 | S. cerevisiae deletion strains, locus YJR066W, strain TOR1 (second series), stronger effect = lower value 0.915 | S. cerevisiae deletion strains, locus YJR066W, strain TOR1, stronger effect = lower value 0.973 | S. cerevisiae deletion strains, locus YKL048C, strain ELM1, stronger effect = lower value 0.938 | S. cerevisiae deletion strains, locus YKL067W, strain YNK1, stronger effect = lower value 0.953 | S. cerevisiae deletion strains, locus YKL101W, strain HSL1, stronger effect = lower value 0.964 | S. cerevisiae deletion strains, locus YKL193C, strain SDS22, stronger effect = lower value 0.952 | S. cerevisiae deletion strains, locus YKL203C, strain TOR2, stronger effect = lower value 0.99 | S. cerevisiae deletion strains, locus YLR133W, strain CKI1, stronger effect = lower value 0.929 | S. cerevisiae deletion strains, locus YLR403W, strain SFP1, stronger effect = lower value 0.929 | S. cerevisiae deletion strains, locus YML070W, strain DAK1, stronger effect = lower value 0.922 | S. cerevisiae deletion strains, locus YMR001C, strain CDC5, stronger effect = lower value 0.971 | S. cerevisiae deletion strains, locus YMR205C, strain PFK2 (second series), stronger effect = lower value 0.967 | S. cerevisiae deletion strains, locus YMR277W, strain FCP1, stronger effect = lower value 0.972 | S. cerevisiae deletion strains, locus YNL006W, strain LST8, stronger effect = lower value 0.974 | S. cerevisiae deletion strains, locus YNL020C, strain ARK1, stronger effect = lower value 0.897 | S. cerevisiae deletion strains, locus YNL161W, strain CBK1, stronger effect = lower value 0.977 | S. cerevisiae deletion strains, locus YNL183C, strain NPR1, stronger effect = lower value 0.972 | S. cerevisiae deletion strains, locus YNL207W, strain RIO2, stronger effect = lower value 0.976 | S. cerevisiae deletion strains, locus YNL222W, strain SSU72, stronger effect = lower value 0.982 | S. cerevisiae deletion strains, locus YNL307C, strain MCK1 (second series), stronger effect = lower value 0.932 | S. cerevisiae deletion strains, locus YOL078W, strain AVO1, stronger effect = lower value 0.974 | S. cerevisiae deletion strains, locus YOL136C, strain PFK27, stronger effect = lower value 0.903 | S. cerevisiae deletion strains, locus YOR061W, strain CKA2, stronger effect = lower value 0.907 | S. cerevisiae deletion strains, locus YOR119C, strain RIO1, stronger effect = lower value 1.04 | S. cerevisiae deletion strains, locus YOR231W, strain MKK1, stronger effect = lower value 0.847 | S. cerevisiae deletion strains, locus YOR329C, strain SCD5, stronger effect = lower value 0.97 | S. cerevisiae deletion strains, locus YPL031C, strain PHO85, stronger effect = lower value 0.937 | S. cerevisiae deletion strains, locus YPL153C, strain RAD53, stronger effect = lower value 0.942 | S. cerevisiae deletion strains, locus YPL204W, strain HRR25, stronger effect = lower value 0.911 | S. cerevisiae deletion strains, locus YPL209C, strain IPL1, stronger effect = lower value 0.977 | S. cerevisiae deletion strains, locus YPR025C, strain CCL1, stronger effect = lower value 0.981 | S. cerevisiae deletion strains, locus YPR106W, strain ISR1, stronger effect = lower value 0.981 | S. cerevisiae deletion strains, locus YPR111W, strain DBF20, stronger effect = lower value 0.959 | S. cerevisiae deletion strains, strain NNK1, stronger effect = lower value 0.951 | S. cerevisiae deletion strains, strain TSCII, stronger effect = lower value 0.968
active: [7] 0.711 | S. cerevisiae deletion strains, locus YLR113W, strain HOG1, stronger effect = lower value 0.74 | S. cerevisiae deletion strains, locus YPL256C, strain CLN2, stronger effect = lower value 0.762

O=C1C=CC(=O)C=C1
inactive: [26] 0.986 | [27] 1 | [6] 0.912 | [18] 1 | S. cerevisiae deletion strains, locus YMR307W, strain GAS1, stronger effect = lower value 1.04 | [28] 1.02 | [29] 1.05 | [30] 1 | [21] 0.99 | [31] 1.01 | [23] 0.979

CC(=O)O[C@H]1CC2(C)[C@@H](C[C@@H](O)[C@H]3[C@@]4(C)CC[C@@H](O)[C@@H](C)[C@@H]4CC[C@@]32C)C1=C(CCC=C(C)C)C(=O)O (some centres not stated)
inactive: [26] 1.02 | S. cerevisiae deletion strains, locus YCL061C, strain MRC1 (second series), stronger effect = lower value 1.01 | [4] 1.02 | S. cerevisiae deletion strains, locus YDR363W, strain ESC2, stronger effect = lower value 1.02 | [27] 1.04 | [6] 1.03 | [28] 1 | [29] 1 | [30] 0.974 | [21] 1.01 | [31] 0.996 | [24] 1.01
